# Screening data (PubChem)
# DRD3 antagonist: blocks the human D3 dopamine receptor; D3R cells, DiscoveRx beta-arrestin luminescence, antagonist mode; hits give low values; max response, negative = inhibition, %; 2.5% of 360,000 active; AID 652054; in the data active = max response below about -50%; inconclusive = no clear call, values can overlap the other calls; also: % is scaled to controls: 0 for no effect and ±100 for the full control effect
#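 Cells plated overnight at 1500 cells/well, then exposed to library compounds with dopamine controls for 90 minutes at 37 degrees C. DiscoveRx reagent added for 30–60 minutes at room temperature; luminescence read, quantitative HTS format.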
# D3 ag: D3 dopamine receptor (human) agonism; AID 652048; D3R DiscoveRx beta-arrestin cells, luminescence, 90 min; P35462; max activation, %; 0.58% of 410,000 active; in the data active = max activation above about 30%; also: 0% is about no effect
#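 Agonist-mode cell screen: cells plated at 1500/well and incubated overnight at 37 °C, then exposed to library compounds for 90 min at 37 °C. Detection reagent was added for 30–60 min at room temperature, and luminescence was read.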
# D1 potentiator: human D1 dopamine receptor positive modulation; P21728; HEK293 TREx D1 cells, calcium flux, dopamine EC20 potentiation; potentiation, % at 10 µM; 0.036% of 360,000 active; AID 504651; in the data active = potentiation above about 30%; also: 0% is about no effect
# Target sequence (P21728 whole entry, looked up): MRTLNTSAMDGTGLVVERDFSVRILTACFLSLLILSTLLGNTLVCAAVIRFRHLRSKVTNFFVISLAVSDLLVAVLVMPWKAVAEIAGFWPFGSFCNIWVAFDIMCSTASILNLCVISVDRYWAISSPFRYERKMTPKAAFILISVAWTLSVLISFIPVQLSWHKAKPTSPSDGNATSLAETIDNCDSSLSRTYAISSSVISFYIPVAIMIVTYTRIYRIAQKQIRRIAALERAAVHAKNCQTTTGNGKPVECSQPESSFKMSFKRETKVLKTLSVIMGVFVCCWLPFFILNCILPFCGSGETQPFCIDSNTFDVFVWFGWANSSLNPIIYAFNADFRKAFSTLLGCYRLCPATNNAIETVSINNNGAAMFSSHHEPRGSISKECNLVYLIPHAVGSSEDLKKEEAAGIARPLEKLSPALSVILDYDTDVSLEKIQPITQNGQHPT
# D1 ag: human D1 receptor agonism; activation, % at 2 µM; AID 504660; P21728; HEK293 T-REx D1 cells, calcium flux, agonist mode; 1% of 360,000 active; in the data active = activation above about 30%; also: 0% is about no effect
#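 Inducible HEK293 T-REx D1 cells, force-coupled to calcium signalling, were plated at 4000 cells/well with tetracycline and held overnight at 30 C. After no-wash calcium dye loading, compound-evoked calcium rise over 180 s flagged agonists.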
# D1 antagonist: antagonists of human D1 dopamine receptor | HEK293 TREx D1 cells, calcium flux, dopamine EC80; hits give low values | 3.2% of 360,000 active | P21728 | activity change, negative = inhibition, % at 10 µM; in the data active = activity change below about -30%; also: % is scaled to controls: 0 for no effect and ±100 for the full control effect
#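 Tetracycline-induced HEK293 Trex D1 cells, force-coupled to calcium, dye-loaded; compounds added and read 180 s, then EC80 dopamine added and calcium flux tracked kinetically another 180 s.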
# An asterisk follows results filed as active; u = inconclusive; x = no result given; ! = not active in a repeat. The list is not random: actives were taken first. Their share in the collection is about 6.1%.
SMILES,DRD3 antagonist,D3 ag,D1 potentiator,D1 ag,D1 antagonist
O=C(O)c1cccc(-c2ccc(/C=N/Nc3ccc([N+](=O)[O-])cc3)o2)c1,-27,-5,3,103*,4
CC(=O)N(C)C1=C(N2CCOCC2)C(=O)c2ccccc2C1=O,-57*,-33,1,2,19
O=C(Nc1ccccc1)N1CCC(n2c(=O)[nH]c3ccccc32)CC1,-7,1,-3,1,-9
O=C(NCCS(=O)(=O)N1CCN(c2ccccc2F)CC1)c1cccs1,20,2,-7,3,-26
Cn1c(CN2CCN(S(C)(=O)=O)CC2)nc2cc([N+](=O)[O-])ccc21,u,-21,0,2,4
CCOc1ccc(N(CC(=O)Nc2ccc(OC)cc2)S(=O)(=O)c2ccc(Cl)cc2)cc1,x,-16,-7,4,-10
C[C@@H]1CN([C@H](C)CO)C(=O)CCCn2nncc2CO[C@@H]1CN(C)C(=O)NC1CCCCC1,-15,-10,x,x,x
CCCc1nnc(NC(=O)c2nc(S(=O)(=O)Cc3ccc(C)cc3)ncc2Cl)s1,-65*,-11,0,3,-4
CCn1cc(C(=O)OCC(=O)Nc2cccc(C(C)=O)c2)c(=O)c2ccc(C)nc21,x,-11,0,-1,0
CC(C)(C)C(=O)NNC(=O)c1cc2sccc2s1,16,11,0,1,-11
CC(C)(C)N(Cc1ccccc1)C(=O)COC(=O)CCN1C(=O)C2CC=CCC2C1=O (centres undefined),0,13,-3,7,-3
CCSc1nnc(N2C(=O)C(O)=C(C(=O)c3ccco3)C2c2cccc(OC)c2)s1 (centres undefined),-5,-12,-5,77*,0
CN=C1CC(SC)=C1c1ccc(C)cc1,-8,2,3,0,1
Cn1c(=O)oc2cc(S(=O)(=O)Nc3ccccc3O)ccc21,-3,1,-6,7,-40*!
CCOc1cc(C(=O)NCCC(=O)N2CCC3(CC2)NCCc2[nH]cnc23)cc(OCC)c1OCC,7,2,-6,2,-10
COc1ccc(OC)c(NC(=O)COC(=O)CCNc2ccccc2OC)c1,-6,0,x,x,x
COc1cc([C@@H]2C[C@H]3CN(c4ccccc4)C(=O)[C@]34CCCN24)cc(OC)c1OC,5,4,-1,0,-41*
Cc1ccc(C(C)C)c(OCCCN2CCc3ccccc3C2)c1,-85*,-20,-5,-1,35
O=C1C(Cl)=C(NCCN2CCCCC2)C(=O)c2ccccc21,-63*,-22,-6,1,-6
O=C(CN1CCCCC1)N1CCc2ccccc21,-86*,-23,-8,2,-2
CCN1C(=O)c2cccc3c(N)ccc(c23)C1=O,23,4,4,231*,-22
COc1ccc(-c2oc(=O)c3cc(OC)c(OC)cc3c2-c2ccc3c(c2)OCO3)cc1,13,11,x,x,x
COc1ccc(-c2noc(=O)n2Cc2ccccc2F)cc1,-21,-4,-5,4,-30*
O=C(Cn1ncc(N2CCOCC2)c(Cl)c1=O)c1ccc(Cl)cc1,-6,-6,0,-1,x
Cc1cccc2cc3c(N)c(C(=O)N4CCOCC4)sc3nc12,-21,-9,0,49*,-11
SMILES,DRD3 antagonist,D3 ag,D1 potentiator,D1 ag,D1 antagonist
COc1ccc(C(=O)NC(NC(=S)Nc2ccc(S(N)(=O)=O)cc2)C(Cl)(Cl)Cl)cc1 (centres undefined),-75*,-2,-2,2,4
CCn1nnc2cc(C(=O)Nc3ccc(OC)cc3)ccc21,x,-14,-2,4,5
COCCC(=O)N1CCCC(CNS(=O)(=O)c2ccc(OC)cc2)C1 (centres undefined),-63*,-3,-5,3,-4
CC(NC(=O)c1cccc(S(=O)(=O)N2CCN(Cc3ccccc3)CC2)c1)c1ccc(Cl)cc1 (centres undefined),-1,2,-4,12,15
Cc1nnc(SCC(=O)Nc2sc3c(c2C(N)=O)CCCC3)[nH]c1=O,-25,-2,6,1,-5
COCCNC(=S)N/N=C/c1ccc(-c2ccc([N+](=O)[O-])cc2)o1,8,-8,2,88*,-4
C=CCn1c(SCC(=O)c2cc(C)n(C(C)COC)c2C)nc2sc(C)c(C)c2c1=O (centres undefined),20,60*,0,3,-25
COc1ccc(NC(=O)CSc2c(C)n[nH]c2C)cc1,-3,-12,-1,0,-7
